Reference: PubChem BioAssay AID1159580 (chemical genetic matrix, 2015)
Among all 5,500 compounds or so, about 2,000 (36%) were called active. Not shown: some 18% with an inconclusive outcome. Some of the results follow. Values without a mark were called inactive. Rule as the data show it: active = normalized growth mostly below about 0.91 (no sharp cut-off); inconclusive = no clear call, values can overlap the other calls; inactive = mostly above about 0.92.

Assay: chemical genetic growth profiling, strain panel (AID 1159580);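 also: tested at 20 µM; growth read once vehicle control cultures reached saturation at 30 °C; 1 = growth at the plate median or of vehicle wells; lower values mean less growth of the strain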
Details: S. cerevisiae deletion strains, growth OD

COc1cc(CC(C)N)c(OC)cc1I (configuration not stated)
normalized growth (locus YAL040C, strain CLN3, stronger effect = lower value): 0.975
normalized growth (locus YCL061C, strain MRC1 (second series), stronger effect = lower value): 1
normalized growth (locus YDR363W, strain ESC2, stronger effect = lower value): 1.04
normalized growth (locus YER002W, strain NOP16, stronger effect = lower value): 1.03
normalized growth (locus YJR075W, strain HOC1, stronger effect = lower value): 1.01
normalized growth (locus YMR307W, strain GAS1, stronger effect = lower value): 0.996
normalized growth (locus YNL175C, strain NOP13, stronger effect = lower value): 0.995
normalized growth (locus YNL197C, strain WHI3, stronger effect = lower value): 1.02
normalized growth (locus YNL224C, strain SQS1, stronger effect = lower value): 0.997
normalized growth (locus YNL322C, strain KRE1, stronger effect = lower value): 1
normalized growth (locus YOR083W, strain WHI5 (second series), stronger effect = lower value): 0.984
normalized growth (locus YPL055C, strain LGE1, stronger effect = lower value): 1.03
normalized growth (locus YPL241C, strain CIN2, stronger effect = lower value): 0.991

CC1=CC(=O)c2c(O)cccc2C1=O
normalized growth (locus YAL021C, strain ccr4, stronger effect = lower value): 0.0614 (active)
normalized growth (locus YAL026C, strain drs2, stronger effect = lower value): 0.0573 (active)
normalized growth (locus YAL030W, strain snc1, stronger effect = lower value): 0.0538 (active)
normalized growth (locus YBL061C, strain skt5, stronger effect = lower value): 0.0578 (active)
normalized growth (locus YBR009C, strain hhf1, stronger effect = lower value): 0.0566 (active)
normalized growth (locus YBR023C, strain chs3, stronger effect = lower value): 0.0593 (active)
normalized growth (locus YBR171W, strain sec66, stronger effect = lower value): 0.0747 (active)
normalized growth (locus YBR231C, strain swc5, stronger effect = lower value): 0.0608 (active)
normalized growth (locus YBR279W, strain paf1, stronger effect = lower value): 0.0613 (active)
normalized growth (locus YCL011C, strain gbp2, stronger effect = lower value): 0.053 (active)
normalized growth (locus YCL016C, strain dcc1, stronger effect = lower value): 0.0629 (active)
normalized growth (locus YCL069W, strain vba3, stronger effect = lower value): 0.058 (active)
normalized growth (locus YCR088W, strain abp1, stronger effect = lower value): 0.0593 (active)
normalized growth (locus YDL005C, strain med2, stronger effect = lower value): 0.0698 (active)
normalized growth (locus YDL040C, strain nat1, stronger effect = lower value): 0.073 (active)
normalized growth (locus YDR001C, strain nth1, stronger effect = lower value): 0.0551 (active)
normalized growth (locus YDR069C, strain doa4, stronger effect = lower value): 0.0589 (active)
normalized growth (locus YDR137W, strain rgp1, stronger effect = lower value): 0.103 (active)
normalized growth (locus YDR159W, strain sac3, stronger effect = lower value): 0.139 (active)
normalized growth (locus YDR195W, strain ref2): 0.132 (active)
normalized growth (locus YDR297W, strain sur2, stronger effect = lower value): 0.0527 (active)
normalized growth (locus YDR334W, strain swr1, stronger effect = lower value): 0.063 (active)
normalized growth (locus YDR335W, strain msn5, stronger effect = lower value): 0.0594 (active)
normalized growth (locus YDR392W, strain spt3, stronger effect = lower value): 0.0748 (active)
normalized growth (locus YEL003W, strain gim4, stronger effect = lower value): 0.0513 (active)
normalized growth (locus YEL037C, strain rad23, stronger effect = lower value): 0.0601 (active)
normalized growth (locus YEL061C, strain CIN8 (second series), stronger effect = lower value): 0.0564 (active)
normalized growth (locus YER015W, strain faa2, stronger effect = lower value): 0.0571 (active)
normalized growth (locus YER016W, strain bim1, stronger effect = lower value): 0.0586 (active)
normalized growth (locus YER111C, strain swi4, stronger effect = lower value): 0.71 (active)
normalized growth (locus YER155C, strain BEM2 (second series), stronger effect = lower value): 0.0832 (active)
normalized growth (locus YFR010W, strain ubp6, stronger effect = lower value): 0.0636 (active)
normalized growth (locus YGL167C, strain pmr1, stronger effect = lower value): 0.071 (active)
normalized growth (locus YGL173C, strain kem1, stronger effect = lower value): 0.0648 (active)
normalized growth (locus YGL227W, strain vid30, stronger effect = lower value): 0.0587 (active)
normalized growth (locus YGL240W, strain doc1, stronger effect = lower value): 0.0736 (active)
normalized growth (locus YGL253W, strain hxk2, stronger effect = lower value): 0.0519 (active)
normalized growth (locus YHR013C, strain ard1, stronger effect = lower value): 0.101 (active)
normalized growth (locus YHR027C, strain rpn1, stronger effect = lower value): 0.0589 (active)
normalized growth (locus YHR030C, strain SLT2, stronger effect = lower value): 0.108 (active)
normalized growth (locus YHR079C, strain IRE1, stronger effect = lower value): 0.123 (active)
normalized growth (locus YHR142W, strain chs7, stronger effect = lower value): 0.0661 (active)
normalized growth (locus YJL092W, strain hpr5, stronger effect = lower value): 0.061 (active)
normalized growth (locus YJL095W, strain BCK1 (second series), stronger effect = lower value): 0.0545 (active)
normalized growth (locus YJL095W, strain BCK1, stronger effect = lower value): 0.133 (active)
normalized growth (locus YJL115W, strain asf1, stronger effect = lower value): 0.0773 (active)
normalized growth (locus YJL129C, strain trk1, stronger effect = lower value): 0.653 (active)
normalized growth (locus YJL154C, strain vps35, stronger effect = lower value): 0.0541 (active)
normalized growth (locus YJL164C, strain tpk1, stronger effect = lower value): 0.0572 (active)
normalized growth (locus YJL166W, strain qcr8, stronger effect = lower value): 0.0557 (active)
normalized growth (locus YJL187C, strain SWE1, stronger effect = lower value): 0.0545 (active)
normalized growth (locus YJR066W, strain TOR1, stronger effect = lower value): 0.00113 (active)
normalized growth (locus YKL160W, strain elf1, stronger effect = lower value): 0.0646 (active)
normalized growth (locus YKR026C, strain gcn3, stronger effect = lower value): 0.0585 (active)
normalized growth (locus YKR091W, strain srl3, stronger effect = lower value): 0.0562 (active)
normalized growth (locus YLL001W, strain dnm1, stronger effect = lower value): 0.0574 (active)
normalized growth (locus YLL026W, stronger effect = lower value): 0.0541 (active)
normalized growth (locus YLL041C, strain sdh2, stronger effect = lower value): 0.0519 (active)
normalized growth (locus YLR027C, strain aat2, stronger effect = lower value): 0.0528 (active)
normalized growth (locus YLR113W, strain HOG1, stronger effect = lower value): 0.191 (active)
normalized growth (locus YLR221C, strain rsa3, stronger effect = lower value): 0.054 (active)
normalized growth (locus YLR258W, strain gsy2, stronger effect = lower value): 0.056 (active)
normalized growth (locus YLR262C, strain YPT6 (second series), stronger effect = lower value): 0.0717 (active)
normalized growth (locus YLR320W, strain mms22, stronger effect = lower value): 0.0755 (active)
normalized growth (locus YLR342W, strain FKS1, stronger effect = lower value): 0.0621 (active)
normalized growth (locus YLR357W, strain rsc2, stronger effect = lower value): 0.113 (active)
normalized growth (locus YLR370C, strain arc18, stronger effect = lower value): 0.0568 (active)
normalized growth (locus YLR384C, strain iki3, stronger effect = lower value): 0.0609 (active)
normalized growth (locus YML120C, strain ndi1, stronger effect = lower value): 0.0584 (active)
normalized growth (locus YMR058W, strain fet3, stronger effect = lower value): 0.0576 (active)
normalized growth (locus YMR125W, strain sto1, stronger effect = lower value): 0.0728 (active)
normalized growth (locus YMR129W, stronger effect = lower value): 0.0547 (active)
normalized growth (locus YMR205C, strain PFK2, stronger effect = lower value): 0.0815 (active)
normalized growth (locus YMR231W, strain pep5, stronger effect = lower value): 0.0627 (active)
normalized growth (locus YNL071W, strain lat1, stronger effect = lower value): 0.0579 (active)
normalized growth (locus YNL183C, strain NPR1, stronger effect = lower value): 0.000686 (active)
normalized growth (locus YNL209W, strain ssb2, stronger effect = lower value): 0.0563 (active)
normalized growth (locus YNL248C, strain rpa49, stronger effect = lower value): 0.0708 (active)
normalized growth (locus YNL322C, strain KRE1 (second series), stronger effect = lower value): 0.062 (active)
normalized growth (locus YNR049C, strain mso1, stronger effect = lower value): 0.0527 (active)
normalized growth (locus YOR001W, strain rrp6, stronger effect = lower value): 0.065 (active)
normalized growth (locus YOR070C, strain gyp1, stronger effect = lower value): 0.0567 (active)
normalized growth (locus YOR080W, strain dia2, stronger effect = lower value): 0.1 (active)
normalized growth (locus YOR083W, strain WHI5, stronger effect = lower value): 0.0584 (active)
normalized growth (locus YOR106W, strain vam3, stronger effect = lower value): 0.0629 (active)
normalized growth (locus YOR231W, strain MKK1, stronger effect = lower value): 0.115 (active)
normalized growth (locus YOR265W, strain rbl2, stronger effect = lower value): 0.0542 (active)
normalized growth (locus YOR270C, strain vph1, stronger effect = lower value): 0.0962 (active)
normalized growth (locus YOR290C, strain snf2, stronger effect = lower value): 0.906
normalized growth (locus YPL051W, strain arl3, stronger effect = lower value): 0.0583 (active)
normalized growth (locus YPL078C, strain atp4, stronger effect = lower value): 0.163 (active)
normalized growth (locus YPL106C, strain sse1, stronger effect = lower value): 0.0924 (active)
normalized growth (locus YPL240C, strain hsp82, stronger effect = lower value): 0.0548 (active)
normalized growth (locus YPL256C, strain CLN2, stronger effect = lower value): 0.128 (active)
